TDP1 cell CPT: growth inhibition of DT40 Tdp1-/-;hTDP1 cells with camptothecin (screen for TDP1 inhibitors). 12% of 420,000 active. chicken DT40 Tdp1-/-;hTDP1 cells + 20 nM CPT, ATP luminescence, 48 h. Potency, µM (top dose mostly 46.2 µM), for the others: at the highest dose activity change, negative = growth inhibition, hits mostly inhibitors; note: nearly all actives have a fitted effect of over 55% in size
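Chicken DT40 Tdp1-/- cells stably complemented with human TDP1 were seeded at 400 cells/well in medium containing 20 nM camptothecin, exposed to pin-transferred compounds, and grown at 37 °C for at least 48 hr. Viability was read as ATP luminescence.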
TDP1 cell noCPT: qHTS for Inhibitors of human tyrosyl-DNA phosphodiesterase 1 (TDP1): qHTS in cells in absence of CPT; DT40 Tdp1-/- hTDP1 cells, no CPT, ATP luminescence, 48 h; Potency, µM (top dose mostly 46.2 µM), for inactives: at the top dose activity change, negative = growth inhibition, actives largely listed as inhibitors; 15% of 420,000 active; note: nearly all actives have a fitted effect of over 55% in size
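No-CPT arm: Tdp1-/-;hTDP1 DT40 cells (400/well) plus compounds, incubated ≥48 hr at 37 °C. Readout CellTiter-Glo luminescence.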
KAT2A inh: inhibitors of human GCN5L2 histone acetyltransferase. Q92830. GCN5L2 HAT assay, ThioGlo1 CoA-SH fluorescence. Potency, µM (top dose mostly 58.9 µM), for inactives: at the highest dose activity change, negative = inhibition, most hits filed as inhibitors. 0.21% of 390,000 active
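ThioGlo1-coupled HAT assay: 20nM GCN5L2, 70uM acetyl-CoA, 75uM H3(1-25) peptide, pH 7.5. Fluorescence read at 340/540nm at start and after 20 min at room temperature.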
PLK1 PBD inh: inhibitors of human PLK1 polo-box domain binding; Plk1 PBD binding of FITC phosphopeptide, fluorescence polarization; AID 720504; 2.8% of 360,000 active; P53350; Potency, µM, inactives show max response, negative = inhibition, usual class: inhibitors; note: series mostly up to about 57 µM; nearly all actives have a fitted effect of over 65% in size
VDR inh: blocks the human vitamin D receptor. VDR-SRC2-3 peptide fluorescence polarization, 2 h. 0.93% of 400,000 active. P11473. Potency, µM, without a hit: max response, negative = inhibition, actives largely listed as inhibitors
Target sequence (P11473 whole entry, looked up): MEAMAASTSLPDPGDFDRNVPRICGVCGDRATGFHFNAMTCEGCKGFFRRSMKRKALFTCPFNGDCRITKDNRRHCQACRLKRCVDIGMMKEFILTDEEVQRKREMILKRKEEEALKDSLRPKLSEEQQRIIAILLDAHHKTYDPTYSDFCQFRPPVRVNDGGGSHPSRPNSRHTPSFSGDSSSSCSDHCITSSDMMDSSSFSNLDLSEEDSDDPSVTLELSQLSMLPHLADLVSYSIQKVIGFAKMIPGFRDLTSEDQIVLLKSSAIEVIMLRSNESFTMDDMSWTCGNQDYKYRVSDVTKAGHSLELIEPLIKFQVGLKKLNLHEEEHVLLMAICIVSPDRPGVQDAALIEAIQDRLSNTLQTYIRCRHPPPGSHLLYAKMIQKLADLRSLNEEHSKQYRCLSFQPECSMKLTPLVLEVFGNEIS
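The screen uses fluorescence polarization to detect compounds that interfere with recruitment of the SRC2-3 coactivator peptide to VDR; plates are read after 2 h at room temperature.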
TDP1 inh: TDP1 (human) enzyme inhibition. Potency, µM (doses to about 130 µM), for the others: top-dose activity change, negative = inhibition, most hits filed as inhibitors. AID 485290. Q9NUW8. 0.28% of 350,000 active. recombinant TDP1, AlphaScreen DNA substrate cleavage; note: nearly all actives have a fitted effect of over 40% in size
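E. coli-derived human Tdp1, 1 nM final. Cpd preinc 15 min RT; substrate 15 nM final, 5 min RT; AS bead mix 10 ug/ml final, 10 min RT. Signal loss = tyrosine-FITC cleavage. No-enzyme wells = max signal.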
* hit, by the source's call; ? = inconclusive; . = not tested or not shown; [ ] = another dose, or the depositor's remark. Compounds with a hit are over-represented: about 18% of the library has one in this group of screens. Calls come from the whole dose curve; as a rule, active = well fitted curve in the direction sought with a large enough effect; inconclusive = small, poorly fitted or top-dose-only effect, or another doubt; inactive = no such curve, though single readings can be large; an effect the other way counts as inactive or inconclusive. % is set by controls: 0 for no effect and ±100 for the full control effect; potency is the fitted concentration of half-maximal effect.

SMILES	TDP1 cell CPT	TDP1 cell noCPT	KAT2A inh	PLK1 PBD inh	VDR inh	TDP1 inh
FC(F)(F)c1cc(-c2ccccc2)nc(N2CCCCC2)n1	-92%	-27%	3%	-2%	9%	2%
Cc1cc(-c2nnc(CCC(=O)NC(C)c3ccc(F)cc3)o2)no1 (centres undefined)	-12%	-7%	-1%	-6%	11%	-2%
COc1ccc(-c2ccc(C(=O)NCCc3ccccc3)c3occc23)c(C)c1	21µM*	21µM*	.	-1%	.	.
COc1ccc(N2CCN(c3ncnc4scc(-c5ccc(C)cc5)c34)CC2)cc1	?	?	-10%	-22%	26%	4%
COc1ccc(Nc2ncc(C(=O)Nc3cccc(OC)c3)c3ccccc23)cc1	?	-13%	-20%	.	-12%	6%
C=Cc1nc(Nc2cc(F)cc(F)c2)nc(NC2CCCC2)n1	.	.	.	.	.	2%
Cc1cccc(C(=O)OCC(=O)N2CC(=O)Nc3ccccc32)c1C	-5%	-21%	-3%	-13%	-6%	-4%
Cc1ccc(CN(Cc2ccco2)c2cnc(S(C)(=O)=O)nc2C(=O)Nc2ccccc2Br)o1	9.2µM*	8.2µM*	-9%	.	-8%	2%
COc1ccc(S(=O)(=O)Nc2cc(C(=O)NC(C)C)ccc2N2CCOCC2)cc1	?	-17%	-13%	-13%	-5%	-7%
CCCCCCCC(=O)NNC(=O)c1c(O)c2ccccc2n(CCC)c1=O	?	23µM*	-6%	-14%	-7%	10%
Cc1cc(C)cc(NC(=O)c2cc(S(=O)(=O)NCCC3=CCCCC3)ccc2F)c1	?	?	-8%	.	8%	3%
C#CCOCCOCCOCCNc1nc(N2CCN(C(=O)[C@H](CCC(=O)O)n3cc(C(N)CC(C)C)nn3)CC2)nc(N2CCN(C(=O)[C@H](CCC(=O)O)n3cc(C(N)[C@H](C)CC)nn3)CC2)n1 (some centres undefined)	0%	-12%	-1%	0%	-9%	0%
O=C(O)[C@H]1CN(C/C=C/P(=O)(O)O)CCN1	7%	1%	-6%	.	4%	4%
O=C(Nc1cccc(NC(=O)c2cccnc2)c1)c1ccccc1	-21%	?	1%	-15%	11%	2%
COc1cccc(NC(=O)c2ccccc2NS(C)(=O)=O)c1	?	21µM*	-11%	-9%	8%	5%
CCCOc1ccc(CNC(=O)C2CCN(C(=O)N3CCOc4ccccc43)CC2)cc1	21µM*	?	-11%	-7%	-16%	.
CC(C)CCNC(=O)c1onc(CSc2ccccn2)c1C(=O)NCCC(C)C	?	?	.	27µM*	?	.
Cc1sc2ncnc(N3CCC(C(=O)Nc4nnc(CC(C)C)s4)CC3)c2c1C	?	23µM*	-5%	2%	-5%	.
Cc1cc(NCc2ccccc2)nc2ccccc12	?	?	-2%	0%	-4%	3%
CCN(c1ccccc1)S(=O)(=O)c1ccc(OC)c(NC(=O)c2c(C)noc2C)c1	-10%	4%	-1%	-2%	-9%	0%
CC1=NN(c2ccc(Cl)c(C(=O)O)c2)C(=O)/C1=C\c1ccc(-c2ccc(C(=O)O)cc2)o1	-8%	-3%	?	8.4µM*	-30%	79µM*
CN1CCN(CC(=O)Nc2cccc(S(=O)(=O)N(C)c3ccccc3)c2)CC1	-16%	?	1%	0%	-18%	0%
O=C(Nc1ccc2c(c1)CCCN2C(=O)c1cccs1)c1cccc(F)c1	?	?	-5%	?	-16%	2%
Cc1cccc2nc(=S)n(C(=O)c3ccco3)n12	?	?	2%	-19%	-15%	-4%
Cc1ccc2scc(N3CCCC(C)C3)c(=O)c2c1 (centres undefined)	-17%	-19%	-1%	.	14%	2%
SMILES	TDP1 cell CPT	TDP1 cell noCPT	KAT2A inh	PLK1 PBD inh	VDR inh	TDP1 inh
Cc1cccc2sc(NNC(=O)c3cc(-c4cccs4)nc4ccccc34)nc12	4.1µM*	4.1µM*	-7%	3%	-17%	4%
CCOC(=O)c1sc2ccccc2c1S(=O)(=O)NCc1ccccc1OC	?	?	5%	.	-15%	-2%
N#CCCn1c(=O)cnc2cnc(Nc3ccccc3)nc21	?	?	-17%	.	-1%	.
COc1ccc(NC(=O)c2ccc(NC(=O)CN3CCN(c4ccccc4O)CC3)cc2)cc1	18µM*	18µM*	.	0%	.	.
CCc1cccc(CC)c1-n1c(SCC(=O)N2CCc3ccccc3C2)nnc1-c1cccnc1	18µM*	23µM*	-4%	15%	-2%	2%
O=C(O)c1cccc(N/N=C/c2sc(N3CCOCC3)nc2-c2ccccc2)c1	0%	9%	-2%	-19%	-16%	0%
NC(=O)C1CCN(C(=O)c2ccccc2SCC(=O)NCC2CCCCC2)CC1	0%	-7%	0%	-8%	-14%	2%
Cc1ccc2oc(=O)n(CCCOc3ccccc3Cl)c2c1	21µM*	?	-13%	.	-2%	-14%
CCCCCCN1C2=NCCCN2c2ccccc21	18µM*	16µM*	-2%	6%	17%	-1%
COC(=O)c1ccc2c(=O)n(CCCCCC(=O)NCc3ccc(OC)cc3)c(=O)[nH]c2c1	23µM*	?	-1%	.	10%	-2%
O=C(Nc1ccc2c(c1)OCCO2)C(c1ccccc1F)n1c(=O)c(-c2cc3ccccc3[nH]2)nc2ccccc21 (centres undefined)	15µM*	18µM*	.	5%	.	.
CCC(CC)C(=O)N(C)c1c(C)nc2c(OCc3ccc(Cl)cc3Cl)cccn12	4.6µM*	3.7µM*	.	-3%	.	.
CC(Oc1ccccc1)C(=O)Nc1ccc(OCc2cc(=O)n3ccsc3n2)cc1 (centres undefined)	?	?	3%	.	6%	1%
CCN(C[C@H]1N[C@@](Cc2ccccc2)(C(=O)OC)[C@H]2C(=O)N(Cc3ccccc3)C(=O)[C@@H]12)C(=O)Nc1ccc(C(F)(F)F)cc1	2.6µM*	3.7µM*	-14%	1%	5%	0%
CCc1nc2ccc(C(=O)Nc3cc(-c4ccccc4)ccc3OC)cn2c1N(CCN(C)C)CC1CC1	21µM*	15µM*	.	-5%	.	.
CCN(CC)C(=O)c1[nH]cnc1C(=O)N[C@@H](C)C(=O)OCc1ccccc1	?	10µM*	-6%	-9%	-15%	5%
O=C(NNc1cccc(Cl)n1)Nc1ccc(Cl)cc1	?	-25%	-9%	-15%	-12%	-1%
COC(=O)c1ccc(-c2ccc(OC)c(C3C4C=CCC(C)C4C(=O)N3Cc3ccccc3)c2)cc1 (centres undefined)	.	.	.	.	-8%	8%
COc1ccc(-c2csc3ncnc(N4CCN(S(=O)(=O)c5cccs5)CC4)c23)cc1	?	?	-9%	-1%	10%	-7%
COc1cc(NC(=O)CC2C(=O)N(c3cccc(C)c3)C(=O)N2Cc2ccco2)cc(OC)c1 (centres undefined)	?	23µM*	3%	.	7%	8%
